About 250 (12%) of roughly 2,000 compounds were called active. Many of the other results were omitted from the sample, so actives are more common in it than they were. Values without a mark were called inactive. No stated cut-off is given here; in the data, active means hERG blockade below about -20% or above about 20%; inactive means in between.
Molecular target: Voltage-gated inwardly rectifying potassium channel KCNH2 (Homo sapiens) (UniProt Q12809)
Assay: modulators of KCNH2 ion channel function, cellular (AID 376);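 further: 0% = buffer alone and 100% = reference blocker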
Settings: hERG-expressing cells, channel activity single-concentration screen; concentration not given here

Chain of Voltage-gated inwardly rectifying potassium channel KCNH2 (Homo sapiens) (Q12809 whole entry, looked up): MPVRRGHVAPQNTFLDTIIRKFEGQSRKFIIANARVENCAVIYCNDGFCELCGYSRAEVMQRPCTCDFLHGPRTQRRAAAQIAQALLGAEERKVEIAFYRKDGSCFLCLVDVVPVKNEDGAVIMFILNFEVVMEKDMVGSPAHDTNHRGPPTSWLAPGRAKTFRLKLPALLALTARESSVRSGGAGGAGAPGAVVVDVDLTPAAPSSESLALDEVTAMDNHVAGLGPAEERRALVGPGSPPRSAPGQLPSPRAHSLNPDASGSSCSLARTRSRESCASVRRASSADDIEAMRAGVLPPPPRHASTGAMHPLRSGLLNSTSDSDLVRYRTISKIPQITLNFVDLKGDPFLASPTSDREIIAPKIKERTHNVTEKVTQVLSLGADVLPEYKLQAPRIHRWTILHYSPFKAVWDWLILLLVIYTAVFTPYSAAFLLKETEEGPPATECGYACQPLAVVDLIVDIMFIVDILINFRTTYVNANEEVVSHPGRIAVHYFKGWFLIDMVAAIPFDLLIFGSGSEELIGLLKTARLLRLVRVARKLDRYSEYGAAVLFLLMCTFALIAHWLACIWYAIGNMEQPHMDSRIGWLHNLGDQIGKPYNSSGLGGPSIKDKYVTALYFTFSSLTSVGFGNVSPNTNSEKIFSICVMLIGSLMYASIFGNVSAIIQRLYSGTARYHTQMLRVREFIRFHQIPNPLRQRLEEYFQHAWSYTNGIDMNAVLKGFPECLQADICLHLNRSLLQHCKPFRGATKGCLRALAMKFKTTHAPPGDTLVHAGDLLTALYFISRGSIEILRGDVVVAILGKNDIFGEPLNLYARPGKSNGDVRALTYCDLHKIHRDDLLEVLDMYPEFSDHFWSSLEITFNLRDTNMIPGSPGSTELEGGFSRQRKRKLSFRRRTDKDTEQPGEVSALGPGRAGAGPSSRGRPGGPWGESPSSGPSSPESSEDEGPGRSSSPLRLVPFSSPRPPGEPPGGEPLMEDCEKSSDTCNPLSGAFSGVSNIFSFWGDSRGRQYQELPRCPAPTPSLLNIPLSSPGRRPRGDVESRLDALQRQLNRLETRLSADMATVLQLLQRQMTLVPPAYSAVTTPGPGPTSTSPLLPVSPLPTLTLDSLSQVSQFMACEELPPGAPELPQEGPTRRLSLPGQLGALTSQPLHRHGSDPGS

Structure (SMILES) | hERG blockade
CN1CCCC1c1cccnc1.O=C(O)c1ccccc1O.O=C([OH2+])c1ccccc1O.O=C([OH2+])c1ccccc1O.O=C([OH2+])c1ccccc1O.[Cu+2] (configuration not stated) | 26% (active)
CN(C)CC(C)(C)CN1c2ccccc2Sc2ccccc21 | 22.5% (active)
O=C(O)CCCSc1ccccc1 | 8.71%
Nc1ncnc2nn(C3OC(CO)C(O)C3O)nc12 (configuration not stated) | 13.3%
O=[N+]([O-])c1ccc2c(c1)Cc1cc(N=Cc3ccc4c(c3)OCO4)ccc1-2 | -2.54%
Cc1ccc(S(=O)(=O)N2CCC(C(=O)O)(c3ccccc3)CC2)cc1 | -1.68%
CN(CC(=O)O)Cc1oc(CO)cc(=O)c1O | -29.8% (active)
O=C(O)c1cc(-c2ccc(-c3ccc(-c4cc(C(=O)O)c5cc(Cl)ccc5n4)cc3)cc2)nc2ccc(Cl)cc12 | -1.3%
C[N+](C)(C)CCCSc1nc2ccccc2[nH]1 | 6.28%
O=S(=O)(c1ccc(Br)cc1)N1CCN(S(=O)(=O)c2ccc(Br)cc2)CC1 | 11.5%
COc1ccc2cc1Oc1ccc(cc1)CC1c3cc(c(OC)cc3CCN1C)Oc1c(OC)c(OC)cc3c1C(C2)N(C)CC3 (configuration not stated) | 70.1% (active)
Nc1nc(SCc2ccccc2Cl)cc(C(=O)O)n1 | -7.45%
CC(C)C(=O)Cc1ccc2ccccc2n1 | -1.76%
CCCCNS(=O)(=O)c1n[nH]c(=O)[nH]c1=O | -14.2%
O=C(O)CCSCc1ccccc1 | -0.0927%
Clc1ccccc1NN(Cc1ccccn1)c1ccccc1Cl | 7.97%
Nc1nc(-c2cc(-c3cccc4ccccc34)nc(N)n2)cc(-c2cccc3ccccc23)n1 | 3.59%
N=c1nc(N)nc(N)n1-c1ccc(S(N)(=O)=O)cc1 | -2.11%
O=C(c1cc(Br)ccc1O)c1cc(Br)ccc1O | -0.498%
CN(C)CN1C(=O)SC(=C2C(=O)N(CN(C)C)c3ccccc32)C1=O | -4.39%
O=[N+]([O-])c1ccc(CS(=O)Cc2ccccc2)cc1 (configuration not stated) | 8.1%
N=C1C=CC(=C(c2ccc(N)cc2)c2ccc(N)cc2)C=C1 | 9.77%

Structure (SMILES) | hERG blockade
O=S(=O)(O)c1ccc(N=Nc2ccccc2)cc1 | -15.7%
O=c1ccc(-c2ccccc2)n[nH]1 | 17.2%
CC(C)C1OC(C=Cc2ccccc2)OCC1(C)C (configuration not stated) | 10.1%
CC(=O)CC(=O)Nc1ccc2ccccc2c1 | 2.34%
CC1(C)C2CCC1(C)C(OC(=O)C=Cc1ccccc1)C2 (configuration not stated) | -7.8%
Cc1cc(-c2cc(C)c(O)c(C(C)(C)C)c2)cc(C(C)(C)C)c1O | 0.0679%
N=C(N)C(N=Nc1ccccc1)C(=N)N (configuration not stated) | 14.2%
CC[N+](C)(CC)CCN1C(=O)c2ccccc2S1(=O)=O | -0.137%
FC(F)(F)c1nc2nc(Cl)c(Cl)nc2n1CCCN1CCOCC1 | -9.32%
O=c1[nH]c2[nH]c(=S)[nH]c(=S)c2[nH]1 | 33.1% (active)
Cc1ccc(S(=O)(=O)Oc2cc(S(=O)(=O)O)cc3cc(S(=O)(=O)O)cc(N)c23)cc1 | 11.5%
NC(N)=NCC(N)C(=O)O (configuration not stated) | -1.09%
CC(C)C1=CC23CCC4C(C)(C(=O)O)CCCC4(C)C2CC1C(C(=O)O)C3C(=O)O (configuration not stated) | 6.18%
CN(C)CCN(c1ccccn1)c1ccccn1 | -15.1%
CC12CCC(=O)C=C1CCC1C2C(O)CC2(C)C1CCC2(O)C(=O)COC(=O)C1CCCC1 (configuration not stated) | -2.63%
Cc1cc(C)nc(NC(=O)COc2ccc(Cl)cc2)c1 | 16.6%
O=C(O)CC1(CC(=O)O)Nc2ccccc2SC1=O | -18.2%
CC(C)N1CCN(c2ccncc2S(=O)(=O)N2CCCCC2)CC1 | 4.4%
CC(C)C(C(=O)O)N1C(=O)c2ccccc2C1=O (configuration not stated) | 5.91%
O=C(O)c1ccc(NC(c2ccccc2)c2ccc3cccnc3c2O)cc1 (configuration not stated) | -7.8%
CC(C)(COC1CC2CCC1(C)C2(C)C)[N+](=O)[O-] (configuration not stated) | -4.38%
CN(C)S(=O)(=O)c1nc(Cl)c2[nH]cnc2n1 | -2.43%

Structure (SMILES) | hERG blockade
O=S(=O)(O)n1ccnc1 (tested in a mixture with another compound) | -15.4%
NC(N)=NN=Cc1ccc(O)c(C(=O)O)c1 | 7.85%
C[N+](C)([O-])Cc1cc(-c2ccccc2)ccc1O | -15.8%
O=C(O)c1ccccc1C1c2ccccc2Oc2ccccc21 | 12.2%
c1ccc(CCN2CCN=C2Cc2ccccc2)cc1 | 11.4%
Cc1ncn(-c2ccccc2O)c1C | -3.27%
Nc1nc(-c2ccccc2)c(-c2ccccc2)c(-c2nc(N)nc(-c3ccccc3)c2-c2ccccc2)n1 | 1.5%
Cc1ccc(S(=O)(=O)NC(C(=O)O)C(C)C)cc1 (configuration not stated) | 0.497%
CC(=Cc1ccc(Cl)cc1)C(C)(C)C(=O)O | -2.46%
COc1cc(NCCC(=O)O)c2ncccc2c1 | 11.9%
Oc1ccc(Cn2c(-c3ccc(O)cc3)nc3ccccc32)cc1 | 9.19%
O=C(O)C1CCCN1Cc1c[nH]c2ccccc12 (configuration not stated) | -17.1%
O=S(=O)(O)C(CO)c1ccccc1 (configuration not stated) (tested in a mixture with another compound) | 13.2%
Cc1cc(N2CCCCC2)nc2ccc(Cc3ccc4nc(N5CCCCC5)cc(C)c4c3)cc12 | 81.4% (active)
CC(CO)(CO)N=Cc1cc(I)cc(I)c1O | 5%
Clc1ccccc1NN(Cc1ccncc1)c1ccccc1Cl | 9.21%
CCN(CCO)CC1CCCC2CCCCC21 (configuration not stated) | -6.41%
O=C(O)CC(Cc1ccccc1)C(=O)O (configuration not stated) | 6.37%
O=C1c2cccc([N+](=O)[O-])c2C(=O)N1c1ncn[nH]1 | 24.2% (active)
O=C(O)C(=Cc1ccccc1)Cc1ccccc1 | -1.14%
CC(Br)C(=O)c1ccc2cc(Br)c3ccccc3c2c1 (configuration not stated) | 8.72%
O=C(O)c1ccc(C(=O)O)c2c(C(=O)O)ccc(C(=O)O)c12 | -5.21%

Structure (SMILES) | hERG blockade
O=c1[nH]c(=S)[nH]c2c1CN(CCCN1CCOCC1)CN2 | 3%
O=C(O)C=CC(=O)Nc1cccc2c1-c1ccccc1C2=O | -8.93%
Clc1ccccc1C(Nc1cnccn1)Nc1cnccn1 | 21.5% (active)
CC1Oc2ccc(C(=O)CC(C(=O)O)c3ccc4c(c3)OCO4)cc2O1 (configuration not stated) | -27.6% (active)
O=C(Oc1ccc2c(c1)CN(Cc1ccccc1)CO2)c1ccccc1 | 13%
O=C1c2ccccc2C(=O)c2c(NC(=O)c3ccc4c5c(ncnc35)-c3ccccc3C4=O)cccc21 | 6.48%
Nc1nc(SCc2ccccc2)c2ncn(Cc3ccccc3)c2n1 | -3.09%
NN=C1CC(=O)NC(=O)N1 | -9.37%
CS(=O)(=O)Nc1ccc(Nc2c3ccccc3nc3ccccc23)cc1 | 30.8% (active)
CN(CC(=O)O)Cc1c[nH]c2ccccc12 | -21% (active)
CNCC(SC)c1ccc(O)c(O)c1 (configuration not stated) | 11.7%
COc1cc(C(=O)O)c([N+](=O)[O-])c(OC)c1OC | 23.9% (active)
OC(COc1ccc(Cl)cc1Cl)CN1CCCC1 (configuration not stated) | 17.2%
O=C(O)c1nn(-c2ccccc2-c2n[nH]c(=O)[nH]c2=O)c(=O)[nH]c1=O | 7.69%
c1ccc([P+](CC[P+](c2ccccc2)(c2ccccc2)c2ccccc2)(c2ccccc2)c2ccccc2)cc1 | 11.7%
O=C(O)C(Cc1cc(I)c(O)c(I)c1)C1CCCCC1 (configuration not stated) | 35.2% (active)
CC1=NN(c2ccc(S(=O)(=O)O)cc2)C(=O)C1=Cc1ccc(Cl)cc1 | 41% (active)
CC(C)c1ccccc1S(=O)c1ccccc1C(C)(C)O (configuration not stated) | -9.35%
c1ccc2sc(SCSc3nc4ccccc4s3)nc2c1 | -7.22%
O=C1c2ccccc2-c2ccc(N(Cc3ccc(Br)cc3)Cc3ccc(Br)cc3)cc21 | 15.9%
O=C(O)CC(Cc1ccccc1Cl)C(=O)O (configuration not stated) | 9.3%
N=C(N)SCC(=O)O | 11%

Structure (SMILES) | hERG blockade
O=C(O)c1c(-c2nccc3ccccc23)[nH]c(-c2ccccc2)c1S(=O)(=O)O | -1.08%
c1ccc2c(c1)-c1ccccc1C2N1CC2CCC(CC2)C1 | -7.32%
O=C(O)CCC(=O)c1ccc2ccc3cccc4ccc1c2c34 | -66.6% (active)
OC(c1cc(-c2ccc(Cl)cc2)nc2ccccc12)C1CCCCN1 (configuration not stated) | 74.7% (active)
CN(C)CCCc1c2ccccc2nc2ccc(Cl)cc12 | 35.2% (active)
CCOc1ccc2nc3cc(N=Nc4ccc(N)nc4N)ccc3c(N)c2c1 | 19.7%
Cc1nc2cccc([N+](=O)[O-])c2n1CCCN(C)C | 3.79%
Cc1nc2ccccc2nc1N1CCCC1 | -18.7%
Cc1ccc(CN2CCN(Cc3ccc(C)o3)C(C)C2)o1 (configuration not stated) | 0.417%
CN(CC(=O)O)Cc1c(O)c(Cl)cc(Cl)c1Cl | -16.4%
O=C(O)c1ccc(Nc2ccnc3cc(Cl)ccc23)cc1O | -3.15%
O=C(O)CC[P+](c1ccccc1)(c1ccccc1)c1ccccc1 | 19.1%
CN1CCN(CC(=O)N2c3ccccc3Sc3cc4ccccc4cc32)CC1 | 52.7% (active)
CN(C)Cc1ccc(-c2cc3onc(-c4ccccc4)c3c(=O)n2C)cc1 | 10.3%
NC(CSCc1ccc(I)cc1)C(=O)O (configuration not stated) | 8.02%
O=C(O)CSC1=NCCN1 | -1.36%
CSC12C(=O)CC3(C)C(CCC3(O)C(=O)CO)C1CCC1=CC(=O)CCC12C (configuration not stated) | 3.28%
CCCCCC(O)C1C(=O)OC(C)C(O)C=CC=CC=CC=CC=C(C)C(O)CC(O)CC(O)CC(O)CC(O)CC(O)CC1O (configuration not stated) | -9.84%
COc1ccc(C[N+](C)(C)N)cc1OC | -25.5% (active)
